VDR inh: inhibitors of human vitamin D receptor. P11473. VDR-SRC2-3 peptide fluorescence polarization, 2 h. Potency, µM, for inactives: max response, negative = inhibition, usual class: inhibitors. 0.93% of 400,000 active. AID 504847
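After 23 nl compound addition and a short centrifugation, plates sat for 2 hours at ambient temperature; polarization of fluorescence then indicated loss of VDR binding to peptide SRC2-3.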
TRb SRC2 PPI: disrupts binding of human TR beta to SRC2. P10828. TRbeta-SRC2 peptide binding, fluorescence polarization; receptor liganded with 1 µM T3. Potency, µM (series often up to 106 µM), for the others: top-dose activity change, negative = inhibition, usual class: inhibitors. 0.065% of 280,000 active. AID 1469;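 further: plate controls were bound peptide for no effect and peptide without receptor for full effect; nearly all actives have a fitted effect of over 50% in size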
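Assay buffer: 20 mM Tris-HCl, 100 mM NaCl, 10% glycerol, 1 mM EDTA, 0.01% NP-40, 1 mM DTT, 1 uM T3, 5% DMSO; TRb LBD 0.6 uM, Texas Red SRC2 20 nM; FP after 5 hr.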
GCN5L2 inh: GCN5L2 (KAT2A) acetyltransferase inhibition; GCN5L2 HAT assay, ThioGlo1 CoA-SH fluorescence; 0.21% of 390,000 active; AID 504327; Potency, µM (series often up to 58.9 µM), for inactives: at the top dose activity change, negative = inhibition, most hits filed as inhibitors
Target sequence (Q92830 whole entry, looked up): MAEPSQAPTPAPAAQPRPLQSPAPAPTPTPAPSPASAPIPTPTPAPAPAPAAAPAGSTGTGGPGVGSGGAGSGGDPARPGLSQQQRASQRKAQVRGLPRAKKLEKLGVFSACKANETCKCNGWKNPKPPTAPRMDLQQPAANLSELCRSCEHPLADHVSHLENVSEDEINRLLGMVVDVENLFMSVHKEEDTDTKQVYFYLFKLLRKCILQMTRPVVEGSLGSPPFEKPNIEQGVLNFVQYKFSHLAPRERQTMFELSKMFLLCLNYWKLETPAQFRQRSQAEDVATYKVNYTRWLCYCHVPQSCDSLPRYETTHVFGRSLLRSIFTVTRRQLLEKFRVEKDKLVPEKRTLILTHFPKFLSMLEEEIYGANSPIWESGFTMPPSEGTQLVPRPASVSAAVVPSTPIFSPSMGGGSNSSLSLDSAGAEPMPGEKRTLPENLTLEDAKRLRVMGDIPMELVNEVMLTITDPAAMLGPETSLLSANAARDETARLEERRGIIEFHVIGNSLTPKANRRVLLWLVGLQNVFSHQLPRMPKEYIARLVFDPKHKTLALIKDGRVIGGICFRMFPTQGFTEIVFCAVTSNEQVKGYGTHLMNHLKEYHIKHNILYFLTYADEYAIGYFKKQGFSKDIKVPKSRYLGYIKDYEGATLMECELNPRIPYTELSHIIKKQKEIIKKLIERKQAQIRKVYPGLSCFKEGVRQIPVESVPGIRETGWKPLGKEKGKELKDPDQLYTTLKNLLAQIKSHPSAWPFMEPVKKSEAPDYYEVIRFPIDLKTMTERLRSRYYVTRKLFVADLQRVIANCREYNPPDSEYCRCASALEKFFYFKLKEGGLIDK
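GCN5L2 (20 nM) in 50mM HEPES pH 7.5, 0.1mM EDTA, 0.01% Tween-20 preincubated 15 min with compounds at room temperature. Reaction started with H3(1-25) 75uM, acetyl-CoA 70uM, ThioGlo1 50uM; CoA-thiol fluorescence (Ex340/Em540) read at 0 and 20 min.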
TexasRed fluor: counter-screen for TRb-SRC2 inhibitors: fluorescence interference; TRb/SRC2 Texas Red total fluorescence interference; Potency, µM (top dose mostly 106 µM), inactives show at the top dose fluorescence change, negative = quenching; 0.29% of 280,000 active; AID 1479; active means well fitted curve in either direction with a large enough effect; inconclusive means small, poorly fitted or top-dose-only effect
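Human TRβ ligand-binding domain (0.6 uM) and Texas Red SRC2 peptide (20 nM) in Tris buffer with 1 uM T3 and 5% DMSO were incubated with pinned compound for 5 hr at ambient temperature. Total fluorescence was computed as S + 2P (555/632 nm).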
RGS12 GoLoco inh: RGS12 GoLoco-Gai1 interaction inhibition; Potency, µM (top dose mostly 61.6 µM), for the others: top-dose activity, negative = inhibition, usual class: inhibitors; AID 880; 0.44% of 230,000 active; Gai1:RGS12 GoLoco peptide FP, rhodamine, 10 min; P63096; active means well fitted inhibition curve with a large enough effect, not every such curve was filed as active; inactive means no such curve, though single readings can be large or run the other way; further: nearly all actives have a fitted effect of over 30% in size
* hit, by the source's call; ? = inconclusive; / = no result given; ! = repeats disagree; [ ] = remark or other dose. This is a sample that favours compounds with a hit; in the whole collection about 1.2% have one here. Unless noted, the call rests on the fitted dose curve; in most records, active means well fitted curve in the direction sought with a large enough effect; inconclusive means small, poorly fitted or top-dose-only effect, or another doubt; inactive means no such curve, though single readings can be large; an effect the other way counts as inactive or inconclusive. Unless noted, on the % scale 0 is the no-effect control and ±100 the full control effect; potency means the concentration at half of the fitted maximal effect.

SMILES	VDR inh	TRb SRC2 PPI	GCN5L2 inh	TexasRed fluor	RGS12 GoLoco inh
Cc1ccc(-c2cc(C(F)(F)F)n3nc(C(=O)Nc4ccon4)cc3n2)cc1C	89µM*	-7%	-10%	0%	105%
Nc1ncnc2c1nc(N1CCCCC1)n2[C@@H]1O[C@@H]2COP(=O)(O)O[C@H]2[C@H]1O	18%	-2%	-10%	1%	/
Cc1ccc(-n2c(N)c(C(=O)N3CCN(C)CC3)sc2=S)cc1	25µM*	-2%	-21%	1%	-5%
OCCOCCOCCOCCOCCO	/	4%[201 µM]	/	0%[201 µM]	/
CC(C)c1ccc(S(=O)(=O)/N=C2/C=CC(=O)c3ccccc32)cc1	/	?	-7%	-6%	11%
CC1(C)CC(N2CCCC2)=CC(=[N+]2CCCCC2)C1	-15%	3%	-12%	-3%	6.3µM*
O=C(Nc1ccc(Cl)cc1)C(Cl)C(=O)c1ccccc1 (configuration not stated)	18µM*	/	-5%	/	/
Cc1cccc2cc(CN(Cc3ccccc3)Cc3nnnn3Cc3ccccc3)c(=O)[nH]c12	-6%	/	/	/	/
COc1ccccc1CNc1nc2c(S(=O)(=O)c3ccccc3)nnn2c2ccc(Cl)cc12	-6%	-8%	25µM*	3%	/
Cc1[nH]n(-c2ccccc2)c(=O)c1C(C[N+](=O)[O-])c1ccc(F)cc1 (configuration not stated)	?	-16%	-5%	0%	-2%
COC(=O)Cn1c2ccc(F)cc2c2nc(C)sc21	79µM*	1%	-2%	0%	0%
C[n+]1ccccc1/C=C/c1ccc2ncccc2c1	-8%	/	-4%	/	/
COc1cc(/C=C(\C#N)C(=O)Nc2nnc(C(F)(F)F)s2)ccc1OCc1ccc(C(F)(F)F)cc1C(F)(F)F	?	1%	7.9µM*	0%	/
CC(=O)N(c1ccc2oc(=O)sc2c1)S(=O)(=O)c1ccccc1	-27%	-2%	-12%	-3%	1%
CCCCCCC#Cc1cc(OC)c(OC)cc1C(N1CC(C)c2ccccc21)N1CC(C)c2ccccc21 (configuration not stated)	/	6%[11.2 µM]	/	4%[11.2 µM]	/
COCCN(C(=O)CSc1nc2ccccc2s1)c1c(N)n(Cc2ccccc2)c(=O)[nH]c1=O	79µM*	/	/	/	/
CCCNC(=O)Cn1c(SCc2ccccc2C)nc2ccncc21	-5%	/	/	/	/
O=Nc1ccc2oc(=O)ccc2c1	13µM*	3%	?	-1%	-19%
Cc1ccc(S(=O)(=O)/C=C\C#N)cc1	2.8µM*	3%	28µM*	0%	-1%
CCOc1ccccc1CNS(=O)(=O)c1cc2c(cc1C)NC(=O)CO2	21%	3%	-14%	0%	/
CC(=O)OCC1OC(Oc2cc(OC(C)=O)c3c(=O)cc(-c4ccc(OC(C)=O)c(OC(C)=O)c4)oc3c2)C(OC(C)=O)C(OC(C)=O)C1OC(C)=O (configuration not stated)	/	7%	/	-4%	3%
N#CC1=C(N)OC2=C(CN(Cc3ccccc3)C/C2=C\c2cccnc2)C1c1cccnc1 (configuration not stated)	-23%	?	-5%	?	-46%
COc1ccc(N2CCN(C(=O)c3cccnc3)CC2)c([N+](=O)[O-])c1	3%	-2%	-6%	-3%	20µM*
NCCNC(=S)S	/	/	/	/	-8%[14.2 µM]
Cc1cc(C)cc(NS(=O)(=O)c2ccc3oc(=O)ccc3c2)c1	4%	-3%	-2%[0.501 µM]	1%	-7%
SMILES	VDR inh	TRb SRC2 PPI	GCN5L2 inh	TexasRed fluor	RGS12 GoLoco inh
O=S(=O)(c1ccc(Cl)cc1)N1CCN(c2nc(Nc3cc(Cl)ccc3O)nc3ccccc23)CC1	-15%	/	/	/	/
O=C1c2ccccc2NC(c2cc(Br)c3c(c2)OCO3)N1Cc1ccco1 (configuration not stated)	-19%	/	/	/	/
CNC(=O)COc1ccc(S(=O)(=O)N2CCCC2)cc1	50µM*	/	-7%	/	/
CC(=O)c1cc(O)c2ccccc2c1O	32µM*	3%	?	-7%	14µM*
COc1ccc(OC)c2c1C(=O)c1ccccc1C2=O	11%	-7%	-11%	-4%	7.9µM*
CCN1CCN(C(=O)Cn2c(-c3cccs3)cc3ccccc32)CC1	10%	3%	-4%	6%	/
Cc1ncc(CN=Cc2ccc(Cl)cc2)c(N)n1	1%	4%	27%	4%	1%[14.2 µM]
CCc1c(C)sc(NC(=O)c2cc(C(C)C)on2)c1C#N	-6%	-1%	-12%	-5%	5%
COc1cc(C/C=C\c2ccccc2)c(OC)cc1O	45µM*	7%	/	-3%	-2%
CC(C)(C)NC(=O)CSc1nccn1Cc1ccccc1	-12%	6%	3.5µM*	3%	5%
CC(=O)N(C[C@@H](O)CO)c1c(I)c(C(=O)NC[C@@H](O)CO)c(I)c(C(=O)NC[C@@H](O)CO)c1I	2%	3%[53 µM]	10µM*	-2%[53 µM]	9%[21.6 µM]
CCOC(=O)Cn1cc(/C=C/[N+](=O)[O-])c2ccccc21	?	2%	-3%	1%	20%
COc1cc(C2NC(=O)C(C#N)=C(S)N2c2ccc(C)cc2)ccc1OC(C)C (configuration not stated)	28µM*	4%	-3%	-1%	-32%
CS(=O)(=O)Nc1cccc(-c2nc(NCc3ccccc3)c3ccccc3n2)c1	50µM*	/	?	/	11%
N#CC1=C2SCN(C3CCCCC3)CN2C(=O)CC1c1ccc(Br)cc1 (configuration not stated)	18µM*	6%	35µM*	0%	/
CC(=O)C(Sc1nn(C)c(=S)s1)C(=O)Nc1ccccc1 (configuration not stated)	79µM*	3%	?	-1%	-22%
CCOC(=O)c1ccc(N=c2ssnc2Cl)cc1	16µM*	2%	13µM*	-4%	-20%
CCc1ccc2occ(CC(=O)Nc3ccc(OC)c(Cl)c3)c2c1	9%	-17%[53 µM]	-12%	0.089µM*[quencher]	/
CC1(C)S[C@@H]2[C@H](NC(=O)C3(N)CCCCC3)C(=O)N2[C@@H]1C(=O)O	/	/	/	/	-5%[14.2 µM]
Cc1ccc2c(c1)c1ccc3c(c1n2C)C(=O)C=CC3=O	50µM*	5%	-25%	-2%	-6%
CC(=O)CC(=O)Nc1ccccc1C	/	-2%[201 µM]	/	-5%[201 µM]	/
CCOCCOCCOC(C)=O	/	6%[201 µM]	/	-5%[201 µM]	/
COc1cccc(NC(=O)CC(C)S(=O)(=O)c2ccc3c(c2)NC(=O)CO3)c1 (configuration not stated)	8%	-11%	-13%	20µM*[quencher]	/
O=C(/C=C/Nc1ccccc1)c1ccccc1	-6%	8%	-9%[0.501 µM]	1%	-17%
CCSc1nc2ccccc2n1C(=O)/C=C\c1ccc(OC)c(OC)c1	50µM*	-2%	-14%	-1%	-8%
COC(=O)c1ccc(N2NC(=O)/C(=C/c3ccc(-c4ccc(Cl)c(C(=O)O)c4)o3)C2=O)cc1	79µM*	4%	-8%	-9%	6%

High-throughput results: PubChem BioAssay, National Center for Advancing Translational Sciences (NCATS)
